# aSyn 5UTR inh – MLPCN primary screen, SNCA 5' untranslated region | alpha-synuclein 5'UTR reporter, inhibitor activity | inhibition, % (tested at 7.5 µM) | hit rate 0.82% among 300,000 | AID 1813; in the data active = inhibition above about 60%; inconclusive = no clear call, values can overlap the other calls;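 note: H4 neuroglioblastoma cells stably carrying SNCA 5'UTR luciferase fusion; 0% = DMSO wells and 100% = positive control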
# Jurkat NFkB inh – inhibitors of the PMA/ionomycin-induced NF-kB reporter in Jurkat cells; PMA/ionomycin-induced NF-kB luciferase reporter, luminescence; inhibition, % at 4 µM; hit rate 0.53% among 330,000; AID 435003; in the data active = inhibition above about 50%
# Gli-Sufu block – antagonists of Gli-Sufu signaling. Sufu-KO-LIGHT fibroblasts, Gli luciferase reporter luminescence. inhibition, % at 5 µM. hit rate 0.74% among 340,000. AID 588413;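 active = inhibition above about 55%, limit read from the data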;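 note: 0% = DMSO-treated cells and 100% = wells with medium but no cells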
# Mdm2 MdmX PPI – human Mdm2/MdmX binding inhibition; O15151+Q00987; SaOS-2 split-luciferase Mdm2/MdmX complementation, luminescence; inhibition, % at 8 µM; hit rate 3% among 330,000; AID 485346;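 active = inhibition of at least 50% at 8 µM in the primary screen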
# 697 NFkB inh – lowers PMA/ionomycin-induced NF-kB signal in 697 B cells; 697 B-cell NF-kB luciferase reporter, 16 h; inhibition, % at 4 µM; hit rate 0.33% among 330,000; in the data active = inhibition above about 35%
# CSC inhib – blocks cancer stem cells; cancer stem cell-like cells viability, luminescence; inhibition, % at 7.5 µM; hit rate 1.1% among 300,000; in the data active = inhibition above about 75%; inconclusive = no clear call, values can overlap the other calls; tested in HMLE shEcad cells
# Mdm2 MdmX conf – human Mdm2/MdmX binding inhibition, confirmed; luminescent assay; hit rate 55% among 10,000; inhibition, % at 8 µM; shares compounds with Mdm2 MdmX PPI; in the data active = inhibition above about 40%
# FLuc counter – counter-screen for Mdm2/MdmX inhibitors: full-length luciferase. shares compounds with Mdm2 MdmX PPI. SaOS-2 full-length luciferase counterscreen, luminescence. inhibition, % at 8 µM. hit rate 77% among 6,200. AID 504607;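 active = mean inhibition at 8 µM reaching about 37%, which flags the compound as non-specific, limit read from the data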;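 note: p53-null SaOS-2 cells with luciferase driven by a doxycycline-inducible promoter; compound on cells about two nights before reading with doxycycline added after day one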
# Active calls of the source: *; ? = inconclusive; nt = not tested or not shown. A selection: hits, their analogues and other compounds. The true share with any hit is near 4.5%.
SMILES,aSyn 5UTR inh,Jurkat NFkB inh,Gli-Sufu block,Mdm2 MdmX PPI,697 NFkB inh,CSC inhib,Mdm2 MdmX conf,FLuc counter
COCCN=c1scc(-c2cc(OC)c(OC)c(OC)c2)n1/N=C/c1c(C)[nH]c2ccccc12,-11.7,9.8,37.9,58.7*,-3.4,114.9*,18.6,nt
COC1(OC)N=C(NC(=O)Nc2ccccc2)C2(C#N)C(c3ccccc3)C12C#N (stereo not drawn),-13.8,-1.9,4.5,5.9,-1.0,-15.5,nt,nt
Cc1ccc(Cn2c(CCNc3nc(-c4ccc(Cl)c([N+](=O)[O-])c4)cs3)nc3cc(Cl)c(Cl)cc32)cc1,-77.9,2.8,1.4,92.9*,2.9,54.3,-3.6,nt
O=C(O)CCC(NC(=O)c1ccc(Cl)cc1)C(=O)O (stereo not drawn),2.6,5.8,-2.3,12.1,14.0,-1.5,nt,nt
CC(C)(C)C(=O)Nc1nc(-c2ccccc2)ns1,-145.6,-104.0,-128.9,-97.1,-228.2,-7.2,nt,nt
Cn1c2ccccc2c(=O)c2c(=O)n(-c3ccccc3)c(-c3ccc(C(C)(C)C)cc3)nc21,-56.5,-7.5,1.2,88.8*,-14.8,-18.3,78.6*,54.6*
CC1(C)CC(=O)C2=C(C1)NC1=C(C(=O)c3ccccc31)C2c1ccc(O)cc1 (stereo not drawn),20.4,-14.2,44.3,23.0,4.5,-1.3,nt,nt
COc1ccc(Cl)cc1NC(=O)Nc1cccc([N+](=O)[O-])c1C,2.3,-7.6,-6.8,53.1*,16.9,-3.0,29.1,nt
CC1(C)CC(=O)C2=C(C1)Oc1ncn(CCO)c(=N)c1C2c1ccccc1 (stereo not drawn),-6.7,7.0,-4.1,21.6,-7.8,6.3,nt,nt
O=C(Nc1cccnc1)c1cc(-c2ccc(Cl)cc2Cl)on1,-50.8,-81.8,-19.1,-32.0,2.4,nt,nt,nt
Cc1ccc(S(=O)(=O)N(CC(=O)N/N=C/c2cccc(Cl)c2)c2cccc3cccnc23)cc1,6.7,-2.1,4.5,65.6*,3.8,-7.2,23.4,nt
COc1ccc(-c2coc3cc4oc(=O)cc(C)c4cc23)cc1F,21.9,35.9,8.7,71.4*,-12.5,-11.2,46.4*,104.8*
CCc1ccc(NC(=O)C[n+]2cc(-c3ccc(C)cc3)n3c2CCC3)cc1,13.4,17.1,5.3,7.6,1.5,3.7,nt,nt
CCOc1ccc(N(CC(=O)NC2CCC(C)CC2)S(=O)(=O)c2c(C)noc2C)cc1 (stereo not drawn),4.0,4.2,8.4,11.0,-0.3,-8.2,nt,nt
N#CCC(=O)Nc1ccc(C(F)(F)F)cc1N1CCOCC1,-2.8,8.6,2.3,-5.2,6.8,-0.8,nt,nt
Cn1cc(/C=N/n2cnc3sc4c(c3c2=O)CCCC4)c2ccccc21,-7.6,3.0,9.2,44.1,-0.8,nt,nt,nt
Cc1cc(C(=O)COC(=O)C2=NNC(=O)CC2)c(C)n1-c1ccccc1,-3.6,-0.9,-5.4,22.9,9.9,nt,nt,nt
Cn1c(/C=C/c2ccccc2[N+](=O)[O-])nc2ccccc2c1=O,-132.8,-15.9,-15.4,2.8,-22.1,-3.4,nt,nt
O=C(N/N=C/c1cccs1)c1cccc(S(=O)(=O)Nc2ccc(Cl)cc2)c1,-19.3,-10.2,-6.5,31.1,14.6,-3.7,nt,nt
Cc1cccc(Cn2c(NCCO)nc3c2c(=O)n(C)c(=O)n3C)c1,9.7,33.0,36.3,23.5,-13.1,-7.4,nt,nt
O=C(COC(=O)c1cc[n+]([O-])cc1)Nc1ccc(F)c([N+](=O)[O-])c1,-56.2,-17.1,9.8,3.5,18.8,6.1,nt,nt
CN(C)c1nc(C=C(C#N)C#N)c(Cl)n1-c1ccc(F)cc1,16.1,nt,5.5,nt,nt,nt,nt,nt
CC(=O)n1cc([C@H]2C=C(C(=O)Nc3ccccc3)O[C@@H](OCc3ccc(CO)cc3)C2)c2ccccc21,-44.7,-8.5,28.7,73.0*,-17.6,28.4,39.7,70.5*
C=C1CCC[C@]2(C)C[C@H]3OC(=O)C(CN4CCCCC4CO)[C@H]3CC12 (stereo partly drawn),-12.4,19.4,5.5,65.5*,7.7,32.7,55.1*,37.8*
CCOC(=O)c1ccc(NC(=O)c2cccc(S(=O)(=O)N3c4ccccc4CC3C)c2)s1 (stereo not drawn),83.1*,2.2,12.8,56.6*,-70.4,47.1,32.9,nt
SMILES,aSyn 5UTR inh,Jurkat NFkB inh,Gli-Sufu block,Mdm2 MdmX PPI,697 NFkB inh,CSC inhib,Mdm2 MdmX conf,FLuc counter
COCCCNC(=S)Nc1cc2oc3ccccc3c2cc1OC,-0.4,37.3,9.9,54.6*,-18.1,-3.9,40.8*,89.8*
COc1cccc(/C(O)=C/c2nc3ccc(C(=O)NCCc4ccc(Cl)cc4)cc3[nH]c2=O)c1,-12.4,nt,0.4,nt,nt,nt,nt,nt
COc1cc(OC)c2c(-c3cccc(-c4ccc(F)c(Cl)c4)c3)cc(=O)oc2c1,nt,nt,-6.3,71.6*,1.8,nt,61.2*,42.7*
COc1ccc(N2C(=O)c3ccc(C(=O)Nc4cc(OC)ccc4OC)cc3C2=O)cc1,-10.8,-14.6,nt,9.6,-17.4,3.5,nt,nt
Cc1nc2ncccn2c1-c1csc(Nc2ccccc2)n1,-15.8,-8.0,30.1,62.0*,2.4,-9.4,24.1,nt
Cc1ccccc1NC(=O)Cc1nc(COC(=O)c2ccc(S(C)(=O)=O)c([N+](=O)[O-])c2)cs1,nt,7.5,-11.6,97.4*,9.9,nt,94.5*,56.9*
CC(=O)Nc1sc2c(c1-c1nc3ccccc3s1)CN(C(C)C)CC2,nt,35.2,-25.2,98.7*,-5.0,nt,93.5*,56.6*
CCCCCCCCCCOC(=O)Cn1c(COc2ccccc2)[n+](C)c2ccccc21,7.0,8.5,62.0*,69.0*,-3.2,103.5*,71.7*,20.0
COc1ccc(CN(C)C(C)C(=O)N(C)CC(=O)Nc2ccc(C)cc2)cc1F (stereo not drawn),nt,11.5,2.9,6.8,-4.7,-4.6,nt,nt
O=C(c1cccc(Cl)c1)N1CCC(=O)N(C(COCc2ccccc2)Cc2ccccc2)CC1 (stereo not drawn),-4.5,5.6,8.4,27.0,1.1,-3.2,nt,nt
Cc1nnc(SCC(=O)N2CCC(c3noc4ccc(F)cc34)CC2)s1,35.3,7.8,-5.3,77.8*,4.3,-0.8,69.0*,19.8
C#CCOCCOCCOCCNc1nc(N2CCN(C(=O)[C@H](CCCCN)n3cc(CC(C)O)nn3)CC2)nc(N2CCN(C(=O)[C@H](CCCCN)n3cc(CC(C)O)nn3)CC2)n1 (stereo partly drawn),nt,6.4,15.6,1.3,14.5,2.6,nt,nt
CCc1cccc(C)c1NC(=S)NCCc1c(C)[nH]c2ccc(C)cc12,5.5,3.9,17.5,64.3*,9.9,5.3,54.1*,40.6*
Cc1cccc(C(=O)Nc2ccc(C(=O)/C=C/c3ccncc3)cc2)c1,-159.8,-7.3,-14.6,96.5*,-7.8,30.0,10.8,nt
COc1ccc(-c2csc(/C(C#N)=C\c3cccc([N+](=O)[O-])c3)n2)cc1,-3.7,0.2,nt,33.1,3.6,0.2,nt,nt
CCOC(=O)[C@@H]1[C@H]2COc3cc(OC)ccc3[C@H]2N2C(=O)N(c3ccc(C(F)(F)F)cc3)C(=O)[C@]12C,nt,7.4,1.3,91.3*,-16.4,102.0*,17.6,nt
Cc1cc(C(=O)COC(=O)C2=COCCO2)c(C)n1-c1ccccc1,nt,-23.1,-4.2,83.1*,-123.9,2.5,84.0*,31.6
Brc1ccc2ncnc(NCc3ccccc3)c2c1,12.4,35.5,43.2,84.4*,-20.3,-9.6,81.2*,52.5*
